The term AC50 denotes the concentration giving half of the maximal activity seen.

Results filed as inconclusive are left out. Activity calls are given as the source filed them. Rule for the calls, unless noted: active = hit-call score of the fitted dose curve at least 0.9, where 1 is the maximum; inactive = score below 0.9.

Our source for the outcome and AC50 values is PubChem BioAssay (EPA / NIEHS).

Test [1] deals with Paired box protein Pax-6 (Homo sapiens) (UniProt P26367). The experiment in a line: ATG_Pax6_CIS: Attagene CIS-FACTORIAL HepG2 Assay for human Paired Box 6 (PAX6) (AID 2282956). The note with it: HepG2 CIS-FACTORIAL PAX6 reporter transcription, RNA readout; actives raise or lower the signal. Summed up:
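Read-out is reporter transcript level, measured by RT-PCR with fluorescent primer extension and capillary electrophoresis after 24 h dosing of transfected HepG2 cells. Activity in either direction fitted relative to DMSO control.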

Test [2] can be described thus: ATG_PXRE_CIS: Attagene CIS-FACTORIAL HepG2 Assay for human Pregnane X Receptor Element (PXRE) (AID 2282957). The note with it: HepG2 Attagene CIS-FACTORIAL PXRE reporter, mRNA; actives raise or lower the signal. Summed up: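 Fluorescent capillary electrophoresis of amplified reporter cDNA gave the signal, collected 24 h after dosing HepG2 cells that held transfected cis-element reporter constructs.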

Test [3] can be described thus: ATG_PPRE_CIS: Attagene CIS-FACTORIAL HepG2 Assay for human Peroxisome Proliferator-activated Response Element (PPRE) (AID 2282958). The note with it: HepG2 PPRE cis-element reporter, Attagene transcription factor profiling; actives raise or lower the signal. Summed up:
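Transcript-level reporter induction in transfected HepG2 cells after 24 h chemical exposure, quantified by fluorescence from RT-PCR products separated by capillary electrophoresis.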

The nature of test [4]: ATG_RORE_CIS: Attagene CIS-FACTORIAL HepG2 Assay for human RAR-related Orphan Receptor Element (RORE) (AID 2282959). To be noted: HepG2 Attagene cis-factorial RORE reporter, mRNA; actives raise or lower the signal. The method in brief:
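Multiplexed reporter assay measuring mRNA induction from a cis promoter element in transiently transfected HepG2 cells after 24 h treatment. Detection via RT-PCR and capillary electrophoresis fluorescence; DMSO serves as baseline.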

The nature of test [5]: ATG_Sox_CIS: Attagene CIS-FACTORIAL HepG2 Assay for human SRY-box transcription factor (SOX) (AID 2282960). To be noted: HepG2 Attagene cis-factorial SOX reporter, mRNA; actives raise or lower the signal. Summed up: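 Cells were transfected with reporter constructs under cis-regulatory promoters, then exposed to chemicals for 24 h. Reporter transcripts were quantified by fluorescence after RT-PCR and capillary electrophoresis; activity was fitted in both directions against DMSO.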

Test [6] concerns the target Transcription factor Sp1 (Homo sapiens) (UniProt P08047). As to the kind of experiment: ATG_Sp1_CIS: Attagene CIS-FACTORIAL HepG2 Assay for human Specificity Protein 1 (Sp1) (AID 2282961). The note with it: HepG2 Sp1 cis-reporter transcription, actives raise or lower the signal. Summed up:
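Measures mRNA induction of an Sp1-linked reporter in HepG2 cells 24 h post-dosing. Multiplexed reporters read by RT-PCR and capillary electrophoresis; DMSO serves as negative control and baseline.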

Test [7] is described as follows: ATG_SREBP_CIS: Attagene CIS-FACTORIAL HepG2 Assay for human Sterol Regulatory Element Binding (SREBP) (AID 2282962). To be noted: HepG2 Attagene cis-factorial SREBP reporter, mRNA; actives raise or lower the signal. Summed up:
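Endogenous SREBP activity read as cis-element-driven reporter transcript in transiently transfected HepG2, 24 h post-dosing; quantified via RT-PCR plus capillary electrophoresis of fluorescent fragments. Gain or loss of signal fitted relative to DMSO baseline.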

Test [8] addresses Signal transducer and activator of transcription 3 (Homo sapiens) (UniProt P40763). As to the kind of experiment: ATG_STAT3_CIS: Attagene CIS-FACTORIAL HepG2 Assay for human Signal Transducer and Activator of Transcription 3 (STAT3) (AID 2282963). The note with it: HepG2, Attagene cis-factorial STAT3 reporter transcription; actives raise or lower the signal. Summed up:
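Readout: fluorescent reporter mRNA fragments resolved by capillary electrophoresis. Setup: HepG2 transfected with MRTUs reporting endogenous transcription-factor activity, dosed 24 h. Gain or loss of signal fitted bidirectionally against DMSO control.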

Test [9] can be described thus: ATG_TA_CIS: Attagene CIS-FACTORIAL HepG2 Assay for human TA Basal Promoter (AID 2282964). To be noted: HepG2 Attagene CIS-factorial TA basal promoter reporter; actives raise or lower the signal. Summed up: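 Transfected HepG2, 24 h compound exposure; RNA → RT-PCR → FAM primer extension → HpaI cut → CE fluorescence. Gain/loss-of-signal fitted against DMSO negative control. Background-control readout.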

The nature of test [10]: ATG_TCF_b_cat_CIS: Attagene CIS-FACTORIAL HepG2 Assay for human T-Cell-Factor with beta-catenin (TCF/b-cat) (AID 2282965). The note with it: HepG2 TCF/beta-catenin cis-reporter transcription, actives raise or lower the signal. Summed up:
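HepG2, transient MRTU transfection, cis-element-driven reporters (endogenous TFs). 24 h compound exposure. Readout: reporter mRNA by RT-PCR + 6-FAM primer extension, HpaI digest, capillary electrophoresis. Gain/loss fit vs DMSO baseline.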

The nature of test [11]: ATG_TAL_CIS: Attagene CIS-FACTORIAL HepG2 Assay for human TAL Basal Promoter (AID 2282966).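 Note: background control endpoint measuring basal TAL promoter reporter mRNA not a specific factor.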 To be noted: HepG2 Attagene cis-factorial TAL promoter reporter; actives raise or lower the signal. Summed up:
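Transiently transfected HepG2 (cis-regulated reporter units), 24 h treatment, mRNA read by fluorescent CE after RT-PCR; bidirectional fit, DMSO baseline.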

Test [12] can be described thus: ATG_TGFb_CIS: Attagene CIS-FACTORIAL HepG2 Assay for human Transforming Growth Factor (TGF) (AID 2282967). The note with it: HepG2 Attagene CIS TGFb reporter, mRNA transcription; actives raise or lower the signal. The method in brief: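 Readout: fluorescently labeled reporter cDNA fragments resolved by capillary electrophoresis after RT-PCR. Transfected HepG2 cells dosed for 24 h; endogenous TF activity at TGFB1-linked cis element; gain or loss fitted relative to DMSO.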

A short description of test [13]: ATG_VDRE_CIS: Attagene CIS-FACTORIAL HepG2 Assay for human Vitamin D Receptor Element (VDRE) (AID 2282968). The note with it: HepG2 VDRE cis-reporter transcription, actives raise or lower the signal. Summed up:
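Transient MRTU transfection of HepG2, 24 h compound exposure. Readout: reporter transcripts via RT-PCR and capillary electrophoresis, fluorescence. Bidirectional fit vs DMSO.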

Test [14] concerns the target X-box-binding protein 1 (Homo sapiens) (UniProt P17861). The experiment in a line: ATG_Xbp1_CIS: Attagene CIS-FACTORIAL HepG2 Assay for human X-box Binding Protein 1 (XBP1) (AID 2282972). To be noted: HepG2 XBP1 cis-element reporter, Attagene multiplex; actives raise or lower the signal. The method in brief: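 Reporter transcripts were quantified by RT-PCR with fluorescent primer extension and capillary electrophoresis after 24 h chemical exposure. Cells: transiently transfected HepG2 carrying cis-regulated reporter constructs; data fitted bidirectionally relative to DMSO.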

The target in test [15] is Steroid hormone receptor ERR1 (Homo sapiens) (UniProt P11474). As to the kind of experiment: ATG_ERRa_TRANS: Attagene TRANS-FACTORIAL HepG2 Assay for human Estrogen-Related Receptor alpha (ERRa) (AID 2282971; active = hit-call score of the fitted dose curve at least 0.9, where 1 is the maximum). To be noted: HepG2 Attagene TRANS reporter, ERRa transactivation. The method in brief:
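HepG2 cells transiently transfected with multiplexed GAL4-UAS reporter units reading chimeric ERRa-Gal4 activity; 24 h compound exposure. Reporter mRNA measured by RT-PCR, 6-FAM labelling, HpaI digest and capillary electrophoresis; gain of signal fitted versus DMSO baseline.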

A short description of test [16]: ATG_GAL4_TRANS: Attagene TRANS-FACTORIAL HepG2 Assay for GAL4 (Internal Marker) (AID 2282976; active = hit-call score of the fitted dose curve at least 0.9, where 1 is the maximum). The note with it: HepG2 Attagene TRANS GAL4 internal marker reporter. The method in brief: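 HepG2 cells transiently transfected with multiplexed GAL4-UAS reporter constructs were dosed for 24 h. Reporter mRNA was measured by RT-PCR, 6-FAM primer extension, HpaI digestion and capillary electrophoresis, and gain of signal was fitted relative to DMSO.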

The target in test [17] is Nuclear receptor subfamily 1 group I member 3 (Homo sapiens) (UniProt Q14994). The experiment in a line: ATG_CAR_TRANS: Attagene TRANS-FACTORIAL HepG2 Assay for human Constitutive Androstane Receptor (CAR) (AID 2282969; active = hit-call score of the fitted dose curve at least 0.9, where 1 is the maximum;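 note: activators raise reporter mRNA above DMSO so AC50 marks induction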). To be noted: HepG2 Attagene TRANS-FACTORIAL CAR reporter. The method in brief:
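Transiently transfected HepG2, multiplex TRANS reporters (CAR-Gal4 chimera driving GAL4-UAS reporter). 24 h dosing. Readout: reporter transcript by RT-PCR + capillary electrophoresis, fluorescence intensity; positive direction vs DMSO.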

Test [18] deals with Estrogen-related receptor gamma (Homo sapiens) (UniProt P62508). The experiment in a line: ATG_ERRg_TRANS: Attagene TRANS-FACTORIAL HepG2 Assay for human Estrogen-Related Receptor gamma (ERRg) (AID 2282977; active = hit-call score of the fitted dose curve at least 0.9, where 1 is the maximum;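 note: hits increase reporter signal over DMSO so potencies reflect activators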). To be noted: HepG2 Attagene TRANS reporter, ERRg transactivation. Summed up:
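Exogenous NR-Gal4 chimera activity was assessed in HepG2 cells bearing transfected GAL4-UAS reporters. After 24 h dosing, total RNA underwent RT-PCR, fluorescent primer extension and HpaI digestion before capillary electrophoresis, with gain of signal scored against DMSO.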

Test [19] addresses Estrogen receptor (Homo sapiens) (UniProt P03372). As to the kind of experiment: ATG_ERa_TRANS: Attagene TRANS-FACTORIAL HepG2 Assay for human Estrogen Receptor alpha (ERa) (AID 2282970; active = hit-call score of the fitted dose curve at least 0.9, where 1 is the maximum). To be noted: HepG2 Attagene TRANS ERa GAL4 reporter, mRNA. Summed up: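 One of 30 multiplexed endpoints from a HepG2 TRANS system, this one reports ERa-Gal4-driven reporter mRNA. Transcripts were quantified 24 hours post-dosing by fluorescent RT-PCR and capillary electrophoresis, with activity scored as induction over DMSO.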

Test [20] can be described thus: ATG_M_19_TRANS: Attagene TRANS-FACTORIAL HepG2 Assay for M19 Transcription Factor (Internal Marker) (AID 2282974; active = hit-call score of the fitted dose curve at least 0.9, where 1 is the maximum). To be noted: HepG2 Attagene TRANS-FACTORIAL M19 internal marker reporter. Summed up: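 After transfection of HepG2 with GAL4-UAS-driven reporter constructs, cells are dosed for 24 h. Total RNA is reverse-transcribed, reporter sequences PCR-amplified and labelled, then HpaI-digested and sized by capillary electrophoresis.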

Signal transducer and activator of transcription 3 (Homo sapiens), sequence (P40763 whole entry, looked up, the tested form may be a part): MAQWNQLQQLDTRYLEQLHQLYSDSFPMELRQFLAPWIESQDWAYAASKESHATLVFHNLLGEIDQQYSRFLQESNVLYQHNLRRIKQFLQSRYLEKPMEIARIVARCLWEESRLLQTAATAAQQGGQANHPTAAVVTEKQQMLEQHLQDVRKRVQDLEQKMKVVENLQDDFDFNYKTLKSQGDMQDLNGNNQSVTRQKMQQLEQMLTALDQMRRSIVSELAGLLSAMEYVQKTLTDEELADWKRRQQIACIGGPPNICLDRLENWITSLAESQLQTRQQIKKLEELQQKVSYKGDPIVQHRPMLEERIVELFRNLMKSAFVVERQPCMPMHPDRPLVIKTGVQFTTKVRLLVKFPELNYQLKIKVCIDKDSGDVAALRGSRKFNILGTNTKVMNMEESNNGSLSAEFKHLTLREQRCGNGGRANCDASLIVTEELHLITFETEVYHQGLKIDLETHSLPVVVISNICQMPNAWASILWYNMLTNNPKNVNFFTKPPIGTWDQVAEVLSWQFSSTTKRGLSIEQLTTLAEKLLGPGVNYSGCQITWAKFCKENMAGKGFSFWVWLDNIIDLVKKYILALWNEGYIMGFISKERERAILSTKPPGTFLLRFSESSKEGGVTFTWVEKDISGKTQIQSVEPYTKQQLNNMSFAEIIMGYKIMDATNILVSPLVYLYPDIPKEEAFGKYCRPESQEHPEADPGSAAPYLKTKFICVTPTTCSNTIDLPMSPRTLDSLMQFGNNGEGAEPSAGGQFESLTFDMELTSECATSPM
Paired box protein Pax-6 (Homo sapiens), sequence (P26367 whole entry, looked up): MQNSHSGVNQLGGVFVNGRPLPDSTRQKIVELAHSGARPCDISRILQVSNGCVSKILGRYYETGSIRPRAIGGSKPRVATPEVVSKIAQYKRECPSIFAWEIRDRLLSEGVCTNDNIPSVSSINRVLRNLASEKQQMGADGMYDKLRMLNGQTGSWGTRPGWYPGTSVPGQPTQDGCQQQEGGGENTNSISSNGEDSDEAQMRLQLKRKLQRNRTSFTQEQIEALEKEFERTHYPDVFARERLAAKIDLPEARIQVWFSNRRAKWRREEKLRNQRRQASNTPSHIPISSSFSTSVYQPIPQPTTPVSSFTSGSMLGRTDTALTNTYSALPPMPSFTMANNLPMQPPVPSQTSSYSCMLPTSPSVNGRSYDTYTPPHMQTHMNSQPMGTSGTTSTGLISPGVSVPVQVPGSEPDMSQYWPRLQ
Transcription factor Sp1 (Homo sapiens), sequence (P08047 whole entry, looked up): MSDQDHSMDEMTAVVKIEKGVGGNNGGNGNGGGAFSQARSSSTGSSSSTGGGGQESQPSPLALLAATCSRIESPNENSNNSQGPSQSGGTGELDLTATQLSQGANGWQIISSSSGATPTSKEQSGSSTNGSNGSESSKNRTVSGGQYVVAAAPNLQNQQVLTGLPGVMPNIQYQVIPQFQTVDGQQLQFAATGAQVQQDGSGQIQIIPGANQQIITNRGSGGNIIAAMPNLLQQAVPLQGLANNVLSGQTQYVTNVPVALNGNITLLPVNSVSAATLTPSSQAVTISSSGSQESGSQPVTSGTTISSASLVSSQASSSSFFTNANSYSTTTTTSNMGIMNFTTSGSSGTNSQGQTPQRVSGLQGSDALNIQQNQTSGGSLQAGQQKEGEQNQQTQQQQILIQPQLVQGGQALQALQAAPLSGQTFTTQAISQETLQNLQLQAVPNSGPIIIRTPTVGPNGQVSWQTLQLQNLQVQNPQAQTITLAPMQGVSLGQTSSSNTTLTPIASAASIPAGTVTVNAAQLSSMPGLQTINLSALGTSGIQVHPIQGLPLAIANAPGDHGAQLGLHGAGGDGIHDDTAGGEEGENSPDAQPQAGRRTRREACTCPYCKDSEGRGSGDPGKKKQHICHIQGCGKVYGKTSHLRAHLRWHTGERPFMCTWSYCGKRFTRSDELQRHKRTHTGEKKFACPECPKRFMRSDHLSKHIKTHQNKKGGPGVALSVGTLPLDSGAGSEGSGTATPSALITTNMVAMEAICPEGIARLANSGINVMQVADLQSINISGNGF
X-box-binding protein 1 (Homo sapiens), sequence (P17861 whole entry, looked up): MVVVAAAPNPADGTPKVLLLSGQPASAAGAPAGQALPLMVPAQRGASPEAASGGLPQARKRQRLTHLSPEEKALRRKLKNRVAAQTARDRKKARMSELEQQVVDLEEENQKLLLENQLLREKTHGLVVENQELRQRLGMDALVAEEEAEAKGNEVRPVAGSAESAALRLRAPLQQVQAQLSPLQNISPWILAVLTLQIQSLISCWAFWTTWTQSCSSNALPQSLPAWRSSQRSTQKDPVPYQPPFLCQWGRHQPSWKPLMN
Steroid hormone receptor ERR1 (Homo sapiens), sequence (P11474 whole entry, looked up, the tested form may be a part): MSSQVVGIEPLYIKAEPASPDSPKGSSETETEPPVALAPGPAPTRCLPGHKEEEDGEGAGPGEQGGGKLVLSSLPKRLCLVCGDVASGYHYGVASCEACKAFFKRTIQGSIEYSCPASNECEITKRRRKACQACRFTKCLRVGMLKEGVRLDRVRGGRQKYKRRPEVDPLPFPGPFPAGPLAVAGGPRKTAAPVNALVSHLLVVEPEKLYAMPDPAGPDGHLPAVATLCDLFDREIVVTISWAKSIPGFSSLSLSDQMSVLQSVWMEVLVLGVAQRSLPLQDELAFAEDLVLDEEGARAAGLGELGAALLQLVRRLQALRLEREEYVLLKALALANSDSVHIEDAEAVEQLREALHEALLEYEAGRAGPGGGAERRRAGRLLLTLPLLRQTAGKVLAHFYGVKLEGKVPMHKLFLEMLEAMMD
Nuclear receptor subfamily 1 group I member 3 (Homo sapiens), sequence (Q14994 whole entry, looked up, the tested form may be a part): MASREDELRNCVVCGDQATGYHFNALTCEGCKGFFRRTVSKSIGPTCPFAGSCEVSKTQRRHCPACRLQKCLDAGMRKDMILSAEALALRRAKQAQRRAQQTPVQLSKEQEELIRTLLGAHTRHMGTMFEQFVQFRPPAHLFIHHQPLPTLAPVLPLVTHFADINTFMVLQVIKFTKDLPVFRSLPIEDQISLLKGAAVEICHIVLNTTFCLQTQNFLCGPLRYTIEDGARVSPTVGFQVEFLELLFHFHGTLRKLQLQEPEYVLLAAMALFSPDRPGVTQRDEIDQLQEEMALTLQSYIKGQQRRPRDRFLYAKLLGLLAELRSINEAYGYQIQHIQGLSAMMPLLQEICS
Estrogen receptor (Homo sapiens), sequence (P03372 whole entry, looked up, the tested form may be a part): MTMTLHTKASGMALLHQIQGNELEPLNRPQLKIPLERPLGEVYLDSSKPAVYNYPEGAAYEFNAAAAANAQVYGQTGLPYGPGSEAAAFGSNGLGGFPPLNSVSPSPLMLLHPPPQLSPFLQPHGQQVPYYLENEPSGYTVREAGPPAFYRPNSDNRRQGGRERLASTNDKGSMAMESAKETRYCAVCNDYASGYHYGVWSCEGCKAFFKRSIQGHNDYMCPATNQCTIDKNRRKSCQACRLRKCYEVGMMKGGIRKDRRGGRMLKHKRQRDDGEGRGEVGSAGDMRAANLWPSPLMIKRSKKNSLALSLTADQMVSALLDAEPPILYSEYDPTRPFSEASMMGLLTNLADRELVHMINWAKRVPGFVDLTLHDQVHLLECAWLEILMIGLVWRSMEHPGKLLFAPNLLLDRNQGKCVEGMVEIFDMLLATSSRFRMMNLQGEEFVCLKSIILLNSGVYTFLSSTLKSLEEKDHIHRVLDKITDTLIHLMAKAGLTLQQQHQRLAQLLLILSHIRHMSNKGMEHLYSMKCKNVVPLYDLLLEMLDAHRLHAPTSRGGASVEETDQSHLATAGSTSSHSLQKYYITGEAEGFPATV
Estrogen-related receptor gamma (Homo sapiens), sequence (P62508 whole entry, looked up, the tested form may be a part): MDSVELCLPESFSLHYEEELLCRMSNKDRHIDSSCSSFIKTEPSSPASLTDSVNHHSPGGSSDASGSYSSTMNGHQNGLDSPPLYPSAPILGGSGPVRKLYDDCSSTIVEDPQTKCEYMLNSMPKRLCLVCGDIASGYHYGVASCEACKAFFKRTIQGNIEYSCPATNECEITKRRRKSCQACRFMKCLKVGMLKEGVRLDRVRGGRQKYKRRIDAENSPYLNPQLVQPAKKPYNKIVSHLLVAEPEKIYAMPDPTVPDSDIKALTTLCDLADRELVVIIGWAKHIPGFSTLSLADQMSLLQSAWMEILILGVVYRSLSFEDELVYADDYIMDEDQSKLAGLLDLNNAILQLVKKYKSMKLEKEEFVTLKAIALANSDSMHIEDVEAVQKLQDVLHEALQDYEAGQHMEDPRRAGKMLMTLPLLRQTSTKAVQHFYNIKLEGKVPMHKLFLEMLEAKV

For `Cc1cccc(C)c1[N+](=O)[O-]`, the call in [1], in [2], in test [3], in test [4], in test [5] and in test [6] was inactive. Further, the outcome in [7], in test [8], in test [9], in test [10], in test [11] and in test [12] was inactive. Further, the compound was called inactive in test [13] and in test [14].

Regarding `O=C1C(c2[nH]c3ccc(S(=O)(=O)O)cc3c2O)=Nc2ccc(S(=O)(=O)O)cc21`, the compound was called inactive in test [1], in [2], in test [3], in test [4], in test [5] and in test [6]. Also, the outcome in test [7], in [8], in [9], in test [10], in test [11] and in test [12] was inactive. Besides, the compound was called inactive in [13], in test [15], in [14] and in [16].

For the compound `CCCC(=O)C(C)=O`, the call in test [1], in test [3], in [4], in test [5], in test [6] and in test [7] was inactive. For the same compound, the result in test [8], in test [9], in [10], in test [11], in test [12] and in test [13] was inactive. Moreover, the call in test [17], in [15], in test [14] and in test [18] was inactive. For the same compound, in test [2], the half-maximal activity concentration (AC50) is 16.2 µM (active).

For the compound `Nc1cc(N)cc(C(=O)O)c1`, the outcome in [1], in test [2], in test [3], in [4], in test [5] and in test [6] was inactive. For the same compound, the compound was called inactive in [7], in test [8], in test [9], in [10], in test [11] and in test [12]. Besides, the result in [13], in [19], in test [14], in test [20] and in test [16] was inactive.
